Test results reported in PubChem BioAssay (NCATS).
Inconclusive results are not listed. Where a call stands in place of a potency, no number is given. Calls of active or inactive are those of the source. Calls follow the shape of the dose curve; as a rule, active = well fitted curve in the direction sought with a large enough effect; inconclusive = small, poorly fitted or top-dose-only effect, or another doubt; inactive = no such curve, though single readings can be large; an effect the other way counts as inactive or inconclusive.

Legend:
[1] = Quantitative High-Throughput drug screen in 47 multiple myeloma cell lines against the NCATS MIPE library collection: EJM_DSMZ cell viability assay (AID 1918926; also: nearly all actives have a fitted effect of over 30% in size; also: potency is read from the fitted curve at half-maximal effect)
Procedure, shortened: (§1)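 CellTiter-Glo ATP luminescence gave viability after 48 h compound treatment at 37C of 500 multiple myeloma cells per well. Normalisation used DMSO-only wells as 100% and media-only wells as 0% viability; primary qHTS of approved and investigational drugs.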

[2] = Quantitative High-Throughput drug screen in 47 multiple myeloma cell lines against the NCATS MIPE library collection: FR4_PLB cell viability assay (AID 1918924; also: nearly all actives have a fitted effect of over 35% in size; also: potency is read from the fitted curve at half-maximal effect)
Procedure, shortened: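 Primary qHTS used for cherry-picking: cells at 500/well, library compounds for 48 h (37C, 5% CO2), luminescent ATP assay.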

[3] = Quantitative High-Throughput drug screen in 47 multiple myeloma cell lines against the NCATS MIPE library collection: Delta47_JCRB cell viability assay (AID 1918925; also: nearly all actives have a fitted effect of over 45% in size; also: potency is read from the fitted curve at half-maximal effect)
Procedure, shortened: as §1

[4] = molecular target: Phospholipid hydroperoxide glutathione peroxidase GPX4 (Homo sapiens) (UniProt P36969); assay: Primary qHTS Assay for Inhibitors of Recombinant Selenoprotein Glutathione Peroxidase 4 (GPX4) (AID 1845192); also: nearly all actives have a fitted effect of over 65% in size; also: potency is read from the fitted curve at half-maximal effect
Phospholipid hydroperoxide glutathione peroxidase GPX4 (Homo sapiens), sequence (P36969 whole entry, looked up): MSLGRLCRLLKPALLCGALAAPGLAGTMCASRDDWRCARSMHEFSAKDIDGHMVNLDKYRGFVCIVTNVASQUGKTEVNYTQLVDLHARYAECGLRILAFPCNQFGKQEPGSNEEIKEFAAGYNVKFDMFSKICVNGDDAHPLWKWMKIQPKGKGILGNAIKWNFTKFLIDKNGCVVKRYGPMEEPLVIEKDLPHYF
Procedure, shortened: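 NADPH consumption, followed by fluorescence at 340/450 nm between 0 and 15 min, reports GPX4 activity via coupled glutathione reductase (100 nM). Enzyme 200 nM was pre-exposed to compound 30 min; 0.5 mM cumene hydroperoxide and 1 mM GSH served as substrates.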

[5] = system: Nanoluciferase (engineered Oplophorus gracilirostris luciferase); assay: Primary Nanoluciferase (NLuc) qHTS assay for identification of artifact compounds. (AID 1845222);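 also: NLuc secreted into diluted conditioned medium of S16 cells; series mostly up to about 54 µM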
Procedure, shortened: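 NLuc from S16 cell medium (1:55) plus test compounds, 15 min, room temperature. Luminescence after Nano-Glo (1:100) addition, 5 min.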

[6] = Primary redox qHTS assay for identification of artifact compounds. (AID 1845223)
Procedure, shortened: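 Amplex Red (25 uM) and HRP (250 mU/mL) in HBSS, with compounds for 15 min, then 250 uM DTT for 30 min, room temperature, dark. Fluorescence 525/598 nm read; normalized to DMSO and 10 uM DA3003; Hill fit.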

[7] = molecular target: Luciferin 4-monooxygenase (Photinus pyralis) (UniProt P08659); assay: Primary firefly luciferase (FLuc) qHTS assay for identification of artifact compounds. (AID 1845220); also: nearly all actives have a fitted effect of over 60% in size
Procedure, shortened: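 FLuc 10 nM; luciferin 10 uM; ATP 10 uM; Tris-acetate pH 7.6, Mg-acetate 10 mM; 15 min RT preincubation; 5 min reaction; luminescence.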

| Compound | Potency [1] | Potency [2] | Potency [3] | Potency [4] | outcome [5] | outcome [6] | Potency [7] |
| --- | --- | --- | --- | --- | --- | --- | --- |
| CC1(C)SCCN(S(=O)(=O)c2ccc(OCC#CCO)cc2)[C@@H]1C(=O)NO | inactive | – | – | – | – | – | – |
| CCOc1cc(C=C2C(=O)N(c3ccccc3)N=C2C)cc(Cl)c1OCC(=O)OC | 18.7 µM (active) | inactive | 9.35 µM (active) | – | – | – | – |
| Cc1csc(NC(=O)c2sc3nc4c(c(C(F)(F)F)c3c2N)CCC4)n1 | – | inactive | inactive | inactive | inactive | inactive | – |
| Cn1cc(-c2ccc3nnc(C(F)(F)c4ccc5ncccc5c4)n3n2)cn1 | inactive | inactive | – | inactive | inactive | – | inactive |
| CC(C)(C)OC(=O)CN(Cc1ccc(Cl)cc1)Cc1ccc([N+](=O)[O-])s1 | inactive | inactive | – | inactive | – | – | – |
| O=C(C=Cc1ccc(/C=C/C(=O)Nc2ccc(C3=NCCN3)cc2)cc1)Nc1ccc(C2=NCCN2)cc1 | inactive | inactive | inactive | – | – | – | – |
| OCCn1cc(-c2cnc3nnn(Cc4ccc5ncccc5c4)c3n2)cn1 | – | inactive | inactive | 14.3 µM (active) | inactive | inactive | inactive |
| CCCn1c(=O)c2[nH]c(C34CC5CC3C[C@@H](C5)C4)nc2n(CCC)c1=O | 16.6 µM (active) | inactive | inactive | – | – | – | – |
| Cc1cc(C=c2sc3nc4ccccc4n3c2=O)c(C)n1-c1ccccc1 | 6.62 µM (active) | – | – | – | – | – | – |
| C[C@]12CC[C@H](O)CC1=CC[C@@H]1[C@H]2CC[C@]2(C)C(c3cccnc3)=CC[C@H]12 | inactive | inactive | inactive | – | – | – | – |
| O=C(Nc1cccnc1)N1CCC(Cc2cccc(Oc3ccc(C(F)(F)F)cn3)c2)CC1 | 18.7 µM (active) | 16.6 µM (active) | 9.35 µM (active) | – | inactive | inactive | inactive |
